PubChem BioAssay
Active and inactive are the calls of the source. Unless noted, no rule for the calls is given here.

Columns and labels:
[1] = test system: Wnt5a (protein binding on small-molecule microarray); assay: small molecules binding Wnt5a protein – biophysical, small-molecule microarray, 635/667 nm fluorescence, primary screen (AID 1142); settings: 635 nm fluorescence, higher = more signal;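 also: fluorescence read at 667 nm with signal to noise per printed feature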
[2] = ATP-based viability of Huh7 replicon cells – cell-based, CellTiter-Glo luminescence, basal, 48 h, cytotoxicity control for HCV replication inhibitor project, primary screen (AID 1143); settings: higher = more signal, called active from +8 up or from −8 down;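 also: Huh7 hepatoma cells carrying a hepatitis C replication reporter with no stimulus; test concentration not given here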
[3] = Pseudomonas biofilm growth suppression – PAO1 strain, BacTiter-Glo luminescence, LB-PBS, primary screen (AID 1144); settings: P. aeruginosa PAO1 biofilm, 12 h, higher = more signal
[4] = basal CRE-LacZ reporter activity in PC12 – cell-based, unstimulated, primary screen (AID 1145); settings: no forskolin, luminescence, 4.5 h, higher = more signal, called active from +8 up or from −8 down
[5] = forskolin-driven CRE-LacZ activity in PC12 – cell-based, CRE-LacZ reporter, forskolin-stimulated, primary screen (AID 1146); settings: luminescence, 4.5 h, higher = more signal, called active from +8 up or from −8 down;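 also: PC12 cells with 6xCRE LacZ reporter stimulated by forskolin 10 µM; beta-galactosidase reporter signal reflecting CREB driven transcription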
[6] = target: Streptavidin (Streptomyces avidinii) (UniProt P22629); assay: compounds binding control protein streptavidin – biophysical, small-molecule microarray, 635/667 nm fluorescence, artefact control for SMM compound annotation, primary screen (AID 1147); settings: higher = more signal;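 also: signal reflects streptavidin binding to arrayed compounds as a control protein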
Streptavidin (Streptomyces avidinii), sequence (P22629 whole entry, looked up): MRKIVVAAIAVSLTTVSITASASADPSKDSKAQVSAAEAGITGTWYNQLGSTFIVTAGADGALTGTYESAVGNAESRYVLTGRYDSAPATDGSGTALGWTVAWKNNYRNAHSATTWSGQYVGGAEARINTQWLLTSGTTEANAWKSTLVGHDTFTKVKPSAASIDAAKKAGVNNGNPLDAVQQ

[7] = probe aInhba binding on compound microarray – biochemical, small-molecule microarray, 635/667 nm fluorescence, primary screen (AID 1148); settings: higher = more signal;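 also: score merges 667nm spot fluorescence with signal-to-noise for antibody binding to printed compounds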
Torsin-1A (Homo sapiens) [8] = target: Torsin-1A (Homo sapiens) (UniProt O14656); assay: TOR1A wild-type binding on microarray – cell lysate, small-molecule microarray, lysate, 635/667 nm, primary screen (AID 1149); settings: COS7 hTOR1A-WT lysate, 635 nm fluorescence, higher = more signal
Torsin-1A (Homo sapiens), sequence (O14656 whole entry, looked up): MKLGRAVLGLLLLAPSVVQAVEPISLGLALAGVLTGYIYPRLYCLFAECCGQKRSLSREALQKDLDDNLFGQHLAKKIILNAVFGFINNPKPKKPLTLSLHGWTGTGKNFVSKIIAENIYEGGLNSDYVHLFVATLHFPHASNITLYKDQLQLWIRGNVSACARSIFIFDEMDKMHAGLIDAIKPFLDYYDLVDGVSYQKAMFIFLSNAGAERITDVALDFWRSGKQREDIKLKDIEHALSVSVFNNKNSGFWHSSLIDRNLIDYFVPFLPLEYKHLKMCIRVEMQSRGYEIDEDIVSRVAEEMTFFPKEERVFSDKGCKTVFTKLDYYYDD

Torsin-1A (Homo sapiens) [9] = target: Torsin-1A (Homo sapiens) (UniProt O14656); assay: torsin A mutant lysate binding on microarrays – cell lysate, small-molecule microarray, COS7 lysate, 635/667 nm fluorescence, primary screen (AID 1150); settings: COS7 hTOR1A mutant lysate, 635 nm fluorescence, higher = more signal;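 also: score pools 667 nm emission and signal to noise measuring lysate protein binding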
[10] = test system: Sonic hedgehog protein (Shh); assay: Sonic hedgehog microarray binding compounds – biochemical, small-molecule microarray, 635/667 nm fluorescence, primary screen (AID 1151); settings: 635 nm fluorescence, higher = more signal;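 also: Shh protein binding to compounds spotted on small-molecule microarray slides; score combines spot fluorescence intensity with signal-to-noise across triplicate slides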
[11] = optical density shifts of acrAB sulA E. coli – strain DRC41, OD650, 48 h, E. coli filamentation inducer project, primary screen (AID 1152); settings: higher = more signal, called active from +8 up or from −8 down;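 also: E. coli MC1000 strain DRC41 lacking acrAB efflux pump and sulA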
[12] = probe aLefty1 binding on compound microarray – biochemical, small-molecule microarray, 635/667 nm fluorescence, primary screen (AID 1153); settings: higher = more signal;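 also: score merges spot fluorescence with signal-to-noise ratio from the scanned slide images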
[13] = plasmodial surface anion channel blockers, osmotic lysis – cell-based, P. falciparum Indochina, OD700, 1 h, primary screen (AID 1154); settings: P. falciparum Indochina infected RBC osmotic lysis, higher = more signal, called active from +8 up or from −8 down
[14] = plasmodial surface anion channel blockers, osmotic lysis – cell-based, P. falciparum Indochina, OD700, 2 h, primary screen (AID 1155);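 also: lysis reports solute entry through the parasite surface anion channel PSAC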; settings: P. falciparum Indochina infected erythrocytes, higher = more signal, called active from +8 up or from −8 down
[15] = changes in parasitized red cell lysis, either direction – P. falciparum Indochina, OD700, 3 h, PSAC antagonist project, primary screen (AID 1156); settings: P. falciparum-infected erythrocytes, osmotic lysis, higher = more signal, called active from +8 up or from −8 down
[16] = plasmodial surface anion channel blockers, osmotic lysis – cell-based, P. falciparum Indochina, OD700, 18 h, primary screen (AID 1157); settings: P. falciparum Indochina infected erythrocytes, osmotic lysis OD700, 18 h; higher = more signal, called active from +8 up or from −8 down
[17] = S6 kinase pathway phospho-S6 level changes – cell-based, A549, cytoblot, luminescence, serum-stimulated, primary screen (AID 1158); settings: 5 h, higher = more signal;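 also: serum-stimulated A549 lung adenocarcinoma cells; signal is phosphorylated S6 detected by cytoblot immunostaining with HRP secondary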
[18] = target: NADPH oxidase 2 (Homo sapiens) (UniProt P04839); assay: compounds shifting NOX2 Amplex Red fluorescence – cell-based, HEK293-NOX2, PMA-stimulated, NOX inhibitor project, primary screen (AID 1159); settings: 45 min, higher = more signal, called active from +8 up or from −8 down; also: test concentration not given here
NADPH oxidase 2 (Homo sapiens), sequence (P04839 whole entry, looked up): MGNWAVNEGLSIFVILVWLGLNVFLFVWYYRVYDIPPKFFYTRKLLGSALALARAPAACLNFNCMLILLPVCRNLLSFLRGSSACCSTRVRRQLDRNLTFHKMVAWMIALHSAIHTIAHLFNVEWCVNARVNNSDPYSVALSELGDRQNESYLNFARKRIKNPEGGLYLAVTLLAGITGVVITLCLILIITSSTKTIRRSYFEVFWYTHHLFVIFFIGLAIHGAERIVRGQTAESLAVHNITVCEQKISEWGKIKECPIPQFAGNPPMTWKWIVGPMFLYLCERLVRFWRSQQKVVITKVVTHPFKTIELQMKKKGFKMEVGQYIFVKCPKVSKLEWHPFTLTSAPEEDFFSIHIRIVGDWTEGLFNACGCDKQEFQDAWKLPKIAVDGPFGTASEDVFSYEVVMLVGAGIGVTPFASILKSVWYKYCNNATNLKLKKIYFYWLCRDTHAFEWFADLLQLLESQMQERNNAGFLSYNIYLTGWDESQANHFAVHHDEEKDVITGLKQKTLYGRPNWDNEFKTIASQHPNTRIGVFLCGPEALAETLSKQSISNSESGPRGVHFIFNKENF

[19] = target: NADPH oxidase 4 (Homo sapiens) (UniProt Q9NPH5); assay: compounds shifting NOX4 Amplex Red fluorescence – cell-based, HEK293-NOX4, tetracycline-induced, NOX inhibitor project, primary screen (AID 1160); settings: HEK293-NOX4, Amplex Red H2O2 fluorescence, 45 min; higher = more signal, called active from +8 up or from −8 down
NADPH oxidase 4 (Homo sapiens), sequence (Q9NPH5 whole entry, looked up): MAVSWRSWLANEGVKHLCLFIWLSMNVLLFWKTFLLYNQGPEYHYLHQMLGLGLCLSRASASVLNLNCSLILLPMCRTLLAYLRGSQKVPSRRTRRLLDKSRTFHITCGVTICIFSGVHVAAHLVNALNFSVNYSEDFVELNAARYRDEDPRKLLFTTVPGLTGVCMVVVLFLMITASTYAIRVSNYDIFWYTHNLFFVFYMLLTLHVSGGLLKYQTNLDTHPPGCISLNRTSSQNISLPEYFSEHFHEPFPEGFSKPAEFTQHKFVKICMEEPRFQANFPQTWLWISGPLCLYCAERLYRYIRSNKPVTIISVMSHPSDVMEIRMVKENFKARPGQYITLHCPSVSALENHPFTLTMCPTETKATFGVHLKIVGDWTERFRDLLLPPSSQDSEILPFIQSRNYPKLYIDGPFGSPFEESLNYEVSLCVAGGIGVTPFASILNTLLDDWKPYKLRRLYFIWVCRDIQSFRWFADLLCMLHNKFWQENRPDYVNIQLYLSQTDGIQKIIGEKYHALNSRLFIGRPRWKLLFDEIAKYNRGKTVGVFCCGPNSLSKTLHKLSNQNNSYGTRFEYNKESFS

[20] = target: NADPH oxidase 5 (Homo sapiens) (UniProt Q96PH1); assay: compounds shifting NOX5 Amplex Red fluorescence – cell-based, HEK293-NOX5, NOX inhibitor project, primary screen (AID 1161); settings: HEK293-NOX5, ionomycin, 45 min, higher = more signal
NADPH oxidase 5 (Homo sapiens), sequence (Q96PH1 whole entry, looked up): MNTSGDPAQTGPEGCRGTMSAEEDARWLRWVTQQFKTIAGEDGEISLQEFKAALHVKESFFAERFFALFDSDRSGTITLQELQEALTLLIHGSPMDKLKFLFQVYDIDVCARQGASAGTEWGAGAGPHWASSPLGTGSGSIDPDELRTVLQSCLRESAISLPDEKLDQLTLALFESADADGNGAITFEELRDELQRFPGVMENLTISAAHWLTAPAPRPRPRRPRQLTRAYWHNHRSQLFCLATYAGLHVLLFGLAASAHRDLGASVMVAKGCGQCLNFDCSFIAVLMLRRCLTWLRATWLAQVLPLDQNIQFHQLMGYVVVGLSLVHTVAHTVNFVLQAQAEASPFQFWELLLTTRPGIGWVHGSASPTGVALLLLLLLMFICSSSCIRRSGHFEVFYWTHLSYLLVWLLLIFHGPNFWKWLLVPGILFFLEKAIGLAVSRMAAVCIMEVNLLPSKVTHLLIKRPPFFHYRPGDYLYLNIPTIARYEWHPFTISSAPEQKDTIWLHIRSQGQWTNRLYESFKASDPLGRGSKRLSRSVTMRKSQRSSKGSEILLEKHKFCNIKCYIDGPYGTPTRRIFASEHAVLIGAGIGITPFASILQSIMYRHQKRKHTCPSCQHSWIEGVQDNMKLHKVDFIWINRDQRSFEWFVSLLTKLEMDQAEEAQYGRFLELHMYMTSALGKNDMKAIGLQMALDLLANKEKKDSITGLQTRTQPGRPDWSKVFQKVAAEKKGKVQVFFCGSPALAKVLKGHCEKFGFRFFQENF

| SMILES | composite z-score [1] | z-score [2] | z-score [3] | z-score [4] | z-score [5] | composite z-score [6] | composite z-score [7] | composite z-score (Torsin-1A (Homo sapiens) [8]) | composite z-score (Torsin-1A (Homo sapiens) [9]) | composite z-score [10] | z-score [11] | composite z-score [12] | z-score [13] | z-score [14] | z-score [15] | z-score [16] | z-score [17] | z-score [18] | z-score [19] | z-score [20] |
| --- | --- | --- | --- | --- | --- | --- | --- | --- | --- | --- | --- | --- | --- | --- | --- | --- | --- | --- | --- | --- |
| CCCC[C@@H]1C[C@H]1[C@@H](NC(=O)c1ccco1)c1ccccc1C(F)(F)F | 0.667 | -0.547 (inactive) | 0.431 (inactive) | 0.773 (inactive) | 1.3 (inactive) | 1.42 | 2.01 | 0.408 | -0.0311 | 0.0509 | -1.91 (inactive) | 2.47 | 0.233 (inactive) | 0.105 (inactive) | -0.104 (inactive) | 0.471 (inactive) | -0.278 | -0.295 (inactive) | -1.28 (inactive) | -1.26 |
| COc1ccc(C(O)C2C=CC3C(=O)N(Cc4ccccc4)C(=O)C3N2n2cnnc2)cc1OCc1ccccc1 (stereo not given) | 0.0401 | -2.81 (inactive) | -2.01 (inactive) | -0.424 (inactive) | -0.0263 (inactive) | 0.296 | -0.0962 | -0.476 | 0.562 | -0.733 | 0.209 (inactive) | 0.142 | 1.3 (inactive) | 0.0118 (inactive) | 0.372 (inactive) | -1.82 (inactive) | 1.42 | -0.361 (inactive) | -0.079 (inactive) | 0.384 |
| COc1ccccc1CN1C(=O)c2ccccc2[C@@]2(Cc3ccccc3N(CC(C)C)C2=O)[C@@H]1c1ccc(CO)cc1 | -0.37 | 0.332 (inactive) | 0.8 (inactive) | -0.412 (inactive) | 0.462 (inactive) | -0.551 | 0.027 | -0.913 | -0.0676 | -0.452 | -0.12 (inactive) | -0.827 | 0.226 (inactive) | 0.215 (inactive) | 0.297 (inactive) | 0.109 (inactive) | 0.0317 | -0.0964 (inactive) | 0.11 (inactive) | 1.12 |
| CC(C)CNC(=O)[C@@]1(Cc2ccccc2I)c2ccccc2C(=O)N(C2CCCCC2)[C@H]1c1ccc(CO)cc1 | 0.705 | -1.71 (inactive) | 0.0484 (inactive) | -0.206 (inactive) | -0.0769 (inactive) | -0.346 | 0.23 | 0.222 | 0.551 | 0.187 | -0.664 (inactive) | 0.257 | 3.85 (inactive) | 0.198 (inactive) | 2.26 (inactive) | 0.183 (inactive) | -0.141 | -0.394 (inactive) | 0.839 (inactive) | 0.184 |
| COC(=O)[C@@]1(Cc2ccc(F)cc2)[C@H]2c3cc(C(=O)N4CCCC4)n(Cc4ccc(S(C)(=O)=O)cc4)c3C[C@H]2CN1C(=O)c1ccccc1 | 0.196 | -1.71 (inactive) | 0.53 (inactive) | 0.39 (inactive) | 0.363 (inactive) | 1.19 | 0.864 | 0.181 | 0.861 | -0.716 | -1.75 (inactive) | 1.24 | 2.29 (inactive) | 0.675 (inactive) | 0.775 (inactive) | 0.643 (inactive) | -0.339 | 0.949 (inactive) | -0.138 (inactive) | -0.744 |
| C=C(CCCC)C(=O)CC[C@@H](OC(=O)c1ccccc1-c1ccccc1C(=O)O)c1ccc(OCCO)cc1 | 0.27 | 0.142 (inactive) | -0.385 (inactive) | -0.336 (inactive) | 1.8 (inactive) | -0.074 | -0.128 | 0.803 | 0.427 | 0.586 | -0.181 (inactive) | -0.23 | 17.2 (active) | 1.73 (inactive) | 1.15 (inactive) | 0.602 (inactive) | 0.276 | 2.45 (inactive) | 0.216 (inactive) | -0.936 |
| O[C@@H](Cc1ccccc1)[C@H]1C2C=CCCC=C2CN1Cc1cccc(Cl)c1 (stereo not given in full) | 0.35 | -1.1 (inactive) | -0.829 (inactive) | 3.56 (inactive) | 2.78 (inactive) | 0.513 | 0.0173 | 0.739 | -0.453 | 1.2 | 1.31 (inactive) | 0.0701 | 2.58 (inactive) | 0.499 (inactive) | 1.33 (inactive) | 0.108 (inactive) | 0.399 | -0.318 (inactive) | -1.27 (inactive) | -0.609 |
| [N-]=[N+]=NCc1ccccc1C[C@]1(C(N)=O)COC(c2ccc(OCCCO)cc2)=N1 | 0.217 | -2.4 (inactive) | -0.602 (inactive) | -0.585 (inactive) | -1.68 (inactive) | 0.468 | 0.189 | 0.728 | 0.972 | -0.584 | 2.84 (inactive) | 0.52 | 15.3 (active) | 1 (inactive) | 1.68 (inactive) | -0.185 (inactive) | 2.31 | -1.48 (inactive) | -0.0652 (inactive) | -1.07 |
| COc1ccc(CCNC(=O)[C@@]2(Sc3ccc(C)cc3)CC(=O)N(C3Cc4ccccc4C3)[C@@H]2c2ccc(CO)cc2I)cc1 | -0.234 | -1.23 (inactive) | 0.74 (inactive) | 0.649 (inactive) | 1.82 (inactive) | -0.814 | -0.196 | -0.27 | 0.0598 | -0.862 | 0.657 (inactive) | 0.627 | 10.7 (active) | 1.95 (inactive) | 0.497 (inactive) | 0.768 (inactive) | -0.123 | 1.51 (inactive) | -1.66 (inactive) | 1.9 |
